Source: PubChem BioAssay
Values without a mark were called inactive. Some of the results follow. Calls of active or inactive are those of the source.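 How the source made its calls, unless noted: active means inhibition above a cutoff equal to the mean inhibition of all tested compounds plus 3 SD (cut at about 30% in these data); inactive means the rest.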

What was measured:
[1] = molecular target: Photoreceptor-specific nuclear receptor (Homo sapiens) (UniProt Q9Y5X4); experiment: NR2E3 agonists, confirmation, biochemical, TR-FRET (AID 2379; in the data active means activation above about 20%); settings: cell-free NR2E3 corepressor release, 5 h, at 3.98 µM, hits give high values
[2] = molecular target: Protein-arginine deiminase type-4 (Homo sapiens) (UniProt Q9UM07); experiment: human PAD4 inhibitors, confirmation, biochemical, fluorescence polarization (AID 488796;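 active means mean inhibition across replicates above the hit cutoff set by the earlier primary screen, cut at about 15% in these data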;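 further: inhibitors block active-site labeling by the probe so polarization falls; 0% = PAD4 with probe and DMSO and 100% = probe without PAD4 enzyme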); settings: recombinant PAD4, RCA probe fluorescence polarization; at 6.36 µM; hits give high values
Sequence of Protein-arginine deiminase type-4 (Homo sapiens) (Q9UM07 whole entry, looked up): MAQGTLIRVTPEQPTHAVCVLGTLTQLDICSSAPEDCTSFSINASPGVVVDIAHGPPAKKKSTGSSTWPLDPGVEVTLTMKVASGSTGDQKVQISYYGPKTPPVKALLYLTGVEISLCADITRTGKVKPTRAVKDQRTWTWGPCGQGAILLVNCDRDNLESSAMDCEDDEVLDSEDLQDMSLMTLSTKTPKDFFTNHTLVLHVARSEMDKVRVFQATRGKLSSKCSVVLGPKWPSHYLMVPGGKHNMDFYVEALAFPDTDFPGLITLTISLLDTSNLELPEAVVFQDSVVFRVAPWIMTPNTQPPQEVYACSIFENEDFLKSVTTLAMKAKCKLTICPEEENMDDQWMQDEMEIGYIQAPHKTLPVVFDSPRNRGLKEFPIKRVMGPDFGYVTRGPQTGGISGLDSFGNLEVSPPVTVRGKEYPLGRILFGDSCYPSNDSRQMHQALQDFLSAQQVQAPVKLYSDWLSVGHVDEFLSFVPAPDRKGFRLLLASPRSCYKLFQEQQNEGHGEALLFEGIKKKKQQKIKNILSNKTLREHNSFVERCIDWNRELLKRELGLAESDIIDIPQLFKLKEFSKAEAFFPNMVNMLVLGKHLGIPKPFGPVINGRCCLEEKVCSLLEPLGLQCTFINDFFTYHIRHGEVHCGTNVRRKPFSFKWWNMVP

[3] = molecular target: Peroxisome proliferator-activated receptor gamma (Homo sapiens) + Nuclear receptor corepressor 2 (Homo sapiens) (UniProt P37231+Q9Y618); experiment: agonists of PPARg-NCOR2 corepressor interaction, counter-screen for NR2E3 agonist project, biochemical, TR-FRET (AID 504787; in the data active means inhibition above about 20%;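 further: 0% = DMSO vehicle and 100% = wells without protein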); settings: TR-FRET PPARg-NCOR2 coregulator interaction, at 3.98 µM, hits give high values
[4] = molecular target: Platelet-activating factor acetylhydrolase IB subunit alpha1 (Homo sapiens) (UniProt Q15102); experiment: PAFAH1B3 enzyme inhibitors, confirmation, biochemical, fluorescence polarization, human (AID 493032;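 active means average inhibition over triplicate runs above the hit cutoff set in the earlier primary screen, cut at about 25% in these data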;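 further: 0% = enzyme with DMSO and 100% = wells lacking PAFAH1B3 protein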); settings: recombinant PAFAH1B3, FP-Rh activity-based probe, at 3.39 µM, hits give high values
Sequence of Platelet-activating factor acetylhydrolase IB subunit alpha1 (Homo sapiens) (Q15102 whole entry, looked up): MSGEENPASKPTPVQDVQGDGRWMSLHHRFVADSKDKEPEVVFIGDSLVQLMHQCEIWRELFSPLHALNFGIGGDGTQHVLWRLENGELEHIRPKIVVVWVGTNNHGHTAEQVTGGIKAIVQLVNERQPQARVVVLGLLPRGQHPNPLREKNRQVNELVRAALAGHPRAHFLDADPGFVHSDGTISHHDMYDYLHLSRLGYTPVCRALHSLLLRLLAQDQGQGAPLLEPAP

[5] = molecular target: Toll-like receptor 9 (Homo sapiens) (UniProt Q9NR96); experiment: TLR9-MyD88 association inhibitors, retest, confirmation, cell-based, CHO, BLA complementation, fluorescence, triplicate (AID 540250;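 active means mean inhibition across three repeats above about 21% taken from the earlier screen, limit read from the data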;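 further: blue over green emission ratio reports constitutive TLR9 MyD88 association via BLA complementation; 0% = DMSO vehicle wells and 100% = clavulanate BLA inhibitor wells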); settings: CCF4 FRET ratio, at 4.98 µM, hits give high values
[6] = beta-lactamase reporter inhibitors in CHO cells, artefact control for TLR9-MyD88 binding inhibitor project, cell-based, fluorescence (AID 540251;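 active means mean inhibition above a 50% cutoff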;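 further: counterscreen of TLR9-MyD88 hits on CMV-driven BLA in CHO-K1 cells; 0% = DMSO alone and 100% = clavulanate blocking BLA; higher means less blue over green ratio so more BLA blockade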); settings: CHO-BLA cells, CCF4 FRET ratio, at 4.98 µM, hits give high values
[7] = CHO cell viability loss – luminescence, single concentration, cytotoxicity control for TLR9-MyD88 binding inhibitor project (AID 588336; in the data active means inhibition above about 11%); settings: TLR9-MyD88 CHO cells cytotoxicity, at 4.98 µM, hits give high values
[8] = system: transactivating tegument protein VP16 (Human herpesvirus 1); experiment: VP16 transactivation reporter inhibitors, counter-screen for SRC2 inhibitor project, cell-based, luminescence, single concentration (AID 652007; in the data active means inhibition above about 36%); settings: cell-based VP16 transactivation luciferase reporter, at 8.9 µM, hits give high values
[9] = molecular target: Nuclear receptor coactivator 2 (Homo sapiens) (UniProt Q15596); experiment: SRC2 coactivator transcriptional activity inhibitors, confirmation, cell-based, luminescence, HEK293, triplicate (AID 652008;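 active means mean inhibition above 46.5%, the solvent-only control mean plus 3 SD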;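 further: 0% = DMSO-treated cells and 100% = Gossypol at 36 µM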); settings: HEK293 GAL4-SRC2 luciferase reporter, at 8.9 µM, hits give high values
[10] = Gal4-VP16 luciferase reporter inhibitors, counter-screen for COUP-TFII antagonist project, cell-based, luminescence, HEK293 (AID 687007; in the data active means inhibition above about 13%); settings: at 8.5 µM, hits give high values
[11] = molecular target: COUP transcription factor 2 (Homo sapiens) (UniProt P24468); experiment: NR2F2 transcriptional activity inhibitors, confirmation, cell-based, luciferase reporter, HEK293, triplicate (AID 687008;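 active means mean inhibition over three repeats above a set limit taken from the earlier primary screen, cut at about 38% in these data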;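 further: 100% = cells given the luciferase reporter alone without the COUP-TF2 vector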); settings: HEK293 NGFI-A luciferase reporter, luminescence; at 8.5 µM; hits give high values
Sequence of COUP transcription factor 2 (Homo sapiens) (P24468 whole entry, looked up, the tested form may be a part): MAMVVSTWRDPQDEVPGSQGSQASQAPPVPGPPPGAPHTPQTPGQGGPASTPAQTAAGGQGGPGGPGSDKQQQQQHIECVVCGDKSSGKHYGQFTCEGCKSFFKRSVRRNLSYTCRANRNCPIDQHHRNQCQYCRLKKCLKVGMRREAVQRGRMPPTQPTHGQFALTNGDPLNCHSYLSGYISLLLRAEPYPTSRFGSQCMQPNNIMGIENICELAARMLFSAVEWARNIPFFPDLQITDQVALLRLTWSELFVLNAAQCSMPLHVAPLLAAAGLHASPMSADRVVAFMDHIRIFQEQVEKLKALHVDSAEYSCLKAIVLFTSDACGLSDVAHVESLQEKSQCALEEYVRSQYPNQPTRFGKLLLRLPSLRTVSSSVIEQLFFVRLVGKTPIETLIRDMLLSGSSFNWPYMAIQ

[12] = molecular target: Oxysterols receptor LXR-beta (Homo sapiens) (UniProt P55055); experiment: LXR agonists, Gal4 luciferase reporter, confirmation, counter-screen for hcDAF-12 agonist project, cell-based, luminescence, HEK293, H. contortus campaign (AID 743027;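 active means mean percent activation of the reporter above a cutoff set as the average over tested compounds plus their standard deviation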); settings: HEK293 Gal4-LXR tk-luc reporter, 24 h, at 6.8 µM, hits give high values, normalized: DMSO 0%, positive control 100%
Sequence of Oxysterols receptor LXR-beta (Homo sapiens) (P55055 whole entry, looked up, the tested form may be a part): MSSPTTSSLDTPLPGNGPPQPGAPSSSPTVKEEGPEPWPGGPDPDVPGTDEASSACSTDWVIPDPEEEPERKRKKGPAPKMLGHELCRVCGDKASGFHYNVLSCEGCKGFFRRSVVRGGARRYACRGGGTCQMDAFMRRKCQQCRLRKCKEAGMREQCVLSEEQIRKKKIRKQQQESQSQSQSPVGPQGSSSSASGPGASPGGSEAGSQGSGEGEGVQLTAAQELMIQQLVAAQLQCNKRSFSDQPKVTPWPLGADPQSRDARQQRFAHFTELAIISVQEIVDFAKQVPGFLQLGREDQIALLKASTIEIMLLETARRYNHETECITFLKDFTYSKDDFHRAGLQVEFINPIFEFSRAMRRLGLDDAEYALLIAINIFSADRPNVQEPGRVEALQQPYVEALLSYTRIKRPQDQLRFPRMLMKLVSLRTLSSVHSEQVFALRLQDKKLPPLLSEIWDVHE

[13] = system: Nuclear hormone receptor DAF-12 (Haemonchus contortus); experiment: H. contortus DAF-12 receptor agonists, confirmation, cell-based, luminescence, HEK293, lit1-tk-luc, triplicate (AID 743032;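 active means mean activation across triplicate tests above the threshold derived from the earlier primary screen, cut at about 5.5% in these data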;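 further: 0% = DMSO only wells and 100% = 3 µM Δ7-dafachronic acid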); settings: HEK293 hcDAF-12 lit1-tk-luc reporter, at 6.8 µM, hits give high values, % of Δ7-dafachronic acid response
[14] = molecular target: Bcl-2-like protein 1 (Homo sapiens) (UniProt Q07817); experiment: Bcl-xL inhibitors blocking Bim BH3 binding, confirmation, counter-screen for MCL1 inhibitor project, biochemical, fluorescence polarization (AID 2166); settings: GST-Bcl-xL / FITC-Bim BH3 peptide FP binding; at 10.9 µM; hits give high values
Sequence of Bcl-2-like protein 1 (Homo sapiens) (Q07817 whole entry, looked up): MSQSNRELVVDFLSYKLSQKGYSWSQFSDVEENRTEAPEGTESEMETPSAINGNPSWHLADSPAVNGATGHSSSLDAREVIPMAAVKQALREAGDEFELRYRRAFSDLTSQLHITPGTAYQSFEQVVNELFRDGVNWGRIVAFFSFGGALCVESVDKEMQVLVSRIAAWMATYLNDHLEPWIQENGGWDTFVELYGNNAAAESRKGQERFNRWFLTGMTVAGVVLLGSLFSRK

[15] = molecular target: Induced myeloid leukemia cell differentiation protein Mcl-1 (Homo sapiens) (UniProt Q07820); experiment: inhibitors of MCL1 binding to BIM-BH3, confirmation, biochemical, fluorescence polarization, triplicate (AID 2168;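 active means inhibition above the average of all tested compounds plus 3 SD, cut at about 40% in these data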;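 further: 0% = DMSO wells and 100% = unlabeled Bim-BH3 control peptide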); settings: GST-MCL1 / FITC-Bim-BH3 fluorescence polarization; at 10.9 µM; hits give high values
Sequence of Induced myeloid leukemia cell differentiation protein Mcl-1 (Homo sapiens) (Q07820 whole entry, looked up): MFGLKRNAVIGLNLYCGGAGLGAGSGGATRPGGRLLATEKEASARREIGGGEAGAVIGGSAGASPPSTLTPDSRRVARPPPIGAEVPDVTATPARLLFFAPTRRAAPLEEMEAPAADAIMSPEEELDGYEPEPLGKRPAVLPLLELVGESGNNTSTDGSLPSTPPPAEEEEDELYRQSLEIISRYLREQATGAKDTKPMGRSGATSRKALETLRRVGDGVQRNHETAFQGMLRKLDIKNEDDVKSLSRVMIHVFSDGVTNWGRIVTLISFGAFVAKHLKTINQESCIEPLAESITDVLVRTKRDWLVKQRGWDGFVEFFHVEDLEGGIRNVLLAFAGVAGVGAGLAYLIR

[16] = molecular target: Glutathione S-transferase omega-1 (Homo sapiens) (UniProt P78417); experiment: GSTO1 inhibitor hit confirmation, counter-screen for RBBP9 inhibitor project, biochemical, fluorescence polarization, triplicate (AID 2176;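 active means inhibition above the primary screen's cutoff, its mean inhibition plus 3 SD, cut at about 35% in these data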;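 further: loss of polarization as inhibitors block binding of rhodamine sulfonate ester activity probe; 0% = GSTO1 with DMSO and 100% = wells lacking GSTO1 enzyme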); settings: recombinant GSTO1, probe fluorescence polarization; at 5.96 µM; hits give high values
Sequence of Glutathione S-transferase omega-1 (Homo sapiens) (P78417 whole entry, looked up): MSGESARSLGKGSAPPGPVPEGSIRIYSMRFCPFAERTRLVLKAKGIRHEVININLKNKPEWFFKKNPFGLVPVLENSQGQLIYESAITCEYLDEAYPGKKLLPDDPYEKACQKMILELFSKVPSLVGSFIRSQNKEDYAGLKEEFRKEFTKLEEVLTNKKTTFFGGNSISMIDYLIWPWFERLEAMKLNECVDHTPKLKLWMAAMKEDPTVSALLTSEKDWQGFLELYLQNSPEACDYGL

[17] = molecular target: Serine protease HTRA1 (Homo sapiens) (UniProt Q92743); experiment: HTRA1 protease inhibitors, retest, confirmation, biochemical, fluorescence polarization (AID 540248;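 active means mean inhibition over three repeats above a set limit taken from the earlier primary screen, cut at about 37% in these data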;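 further: 0% = HTRA1 with DMSO and 100% = wells lacking HTRA1; inhibitors block probe binding so polarization drops and inhibition rises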); settings: recombinant HTRA1, FP-rhodamine activity-based probe, at 5.96 µM, hits give high values
[18] = molecular target: Nuclear receptor coactivator 3 (Homo sapiens) (UniProt Q9Y6Q9); experiment: SRC3 coactivator transcriptional activity inhibitors, confirmation, cell-based, luminescence, quadruplicate (AID 588792;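 active means mean inhibition over 43.08%, the solvent-only control mean plus 3 SD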;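 further: 0% = DMSO treated cells and 100% = gossypol at 36 µM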); settings: HEK293 GAL4-SRC3 luciferase reporter, at 3.6 µM, hits give high values
Sequence of Nuclear receptor coactivator 3 (Homo sapiens) (Q9Y6Q9 whole entry, looked up, the tested form may be a part): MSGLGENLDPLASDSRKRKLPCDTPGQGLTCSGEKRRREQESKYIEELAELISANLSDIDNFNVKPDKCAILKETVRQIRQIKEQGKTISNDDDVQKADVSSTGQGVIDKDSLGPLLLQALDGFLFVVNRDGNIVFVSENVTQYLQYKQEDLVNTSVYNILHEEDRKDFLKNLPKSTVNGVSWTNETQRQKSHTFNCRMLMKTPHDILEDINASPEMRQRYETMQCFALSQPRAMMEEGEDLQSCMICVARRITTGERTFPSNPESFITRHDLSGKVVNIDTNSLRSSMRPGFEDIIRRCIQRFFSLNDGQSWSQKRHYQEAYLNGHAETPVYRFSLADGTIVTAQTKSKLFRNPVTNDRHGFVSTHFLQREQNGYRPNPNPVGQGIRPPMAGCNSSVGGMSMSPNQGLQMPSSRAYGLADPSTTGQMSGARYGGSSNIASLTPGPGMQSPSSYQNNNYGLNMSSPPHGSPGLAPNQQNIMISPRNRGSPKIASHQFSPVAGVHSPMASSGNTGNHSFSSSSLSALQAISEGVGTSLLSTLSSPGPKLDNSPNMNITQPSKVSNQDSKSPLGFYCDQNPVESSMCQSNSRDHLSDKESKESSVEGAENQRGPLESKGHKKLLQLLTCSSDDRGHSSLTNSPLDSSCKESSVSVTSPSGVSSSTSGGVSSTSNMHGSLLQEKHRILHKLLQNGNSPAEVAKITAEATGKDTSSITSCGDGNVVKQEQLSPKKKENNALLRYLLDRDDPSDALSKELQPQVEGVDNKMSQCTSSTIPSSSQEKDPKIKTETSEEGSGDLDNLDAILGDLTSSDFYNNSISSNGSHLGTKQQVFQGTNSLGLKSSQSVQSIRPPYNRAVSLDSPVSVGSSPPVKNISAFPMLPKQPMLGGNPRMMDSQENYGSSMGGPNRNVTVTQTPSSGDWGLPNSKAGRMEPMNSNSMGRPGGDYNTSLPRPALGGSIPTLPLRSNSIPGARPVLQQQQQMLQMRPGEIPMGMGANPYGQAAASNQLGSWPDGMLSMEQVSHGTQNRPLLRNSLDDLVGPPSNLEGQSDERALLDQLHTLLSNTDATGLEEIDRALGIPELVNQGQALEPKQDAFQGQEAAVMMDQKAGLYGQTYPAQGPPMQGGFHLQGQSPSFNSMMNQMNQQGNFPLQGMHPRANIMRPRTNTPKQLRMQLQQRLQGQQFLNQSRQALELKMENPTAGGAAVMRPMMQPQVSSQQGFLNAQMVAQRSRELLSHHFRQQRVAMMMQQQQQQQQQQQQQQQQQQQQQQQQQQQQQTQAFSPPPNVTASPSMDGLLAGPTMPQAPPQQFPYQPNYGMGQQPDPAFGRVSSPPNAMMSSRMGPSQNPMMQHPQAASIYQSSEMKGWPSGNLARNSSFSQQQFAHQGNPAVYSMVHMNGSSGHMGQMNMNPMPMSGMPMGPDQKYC

[19] = system: transactivating tegument protein VP16 (Human herpesvirus 1), Gal4-VP16 luciferase reporter; experiment: VP16 transactivation inhibitors, counter-screen for SRC3 inhibitor project, cell-based, luminescence, high throughput (AID 588794; in the data active means inhibition above about 30%); settings: mammalian cells, VP16-driven luciferase reporter luminescence; at 3.6 µM; hits give high values
[20] = molecular target: Nuclear receptor coactivator 1 (Homo sapiens) (UniProt Q15788); experiment: SRC1 coactivator transcriptional activity inhibitors, confirmation, cell-based, luminescence, quadruplicate (AID 588820;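 active means mean inhibition above 46.68%, the untreated control wells mean plus 3 SD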;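 further: 0% = DMSO wells and 100% = gossypol 36 µM treated wells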); settings: HEK293 GAL4-SRC1 luciferase reporter, at 3.6 µM, hits give high values
[21] = VP16 transactivation inhibitors, counter-screen for SRC1 inhibitor project, cell-based, luminescence, high throughput (AID 588824; in the data active means inhibition above about 25%); settings: cell-based VP16 transactivation luciferase luminescence; at 3.6 µM; hits give high values
[22] = molecular target: (Lyso)-N-acylphosphatidylethanolamine lipase (Mus musculus) (UniProt Q8VD66); experiment: ABHD4 inhibitors, retest, confirmation, biochemical, fluorescence polarization, mouse (AID 720658;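 active means mean inhibition across replicates above the hit cutoff set in the primary screen, cut at about 30% in these data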;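 further: 0% = wild-type ABHD4 with DMSO and 100% = catalytically dead S159A mutant with DMSO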); settings: purified mABHD4, FP-Rh probe fluorescence polarization; at 8.92 µM; hits give high values
Sequence of (Lyso)-N-acylphosphatidylethanolamine lipase (Mus musculus) (Q8VD66 whole entry, looked up): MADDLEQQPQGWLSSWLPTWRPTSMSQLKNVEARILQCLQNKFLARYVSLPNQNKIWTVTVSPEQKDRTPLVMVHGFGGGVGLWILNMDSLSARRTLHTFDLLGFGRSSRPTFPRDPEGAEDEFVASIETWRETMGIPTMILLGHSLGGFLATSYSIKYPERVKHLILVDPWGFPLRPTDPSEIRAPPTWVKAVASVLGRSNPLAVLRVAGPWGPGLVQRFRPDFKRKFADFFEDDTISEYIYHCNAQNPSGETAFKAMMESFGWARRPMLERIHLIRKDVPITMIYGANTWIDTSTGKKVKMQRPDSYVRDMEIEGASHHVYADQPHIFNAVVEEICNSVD

[23] = molecular target: Lytic switch protein BZLF1 (Epstein-Barr virus (strain B95-8)) (UniProt P03206); experiment: EBV Zta binding to ZRE DNA, inhibitors, confirmation, biochemical, fluorescence polarization, triplicate (AID 2361;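 active means mean inhibition across triplicate runs above the hit threshold derived for the original primary screen, cut at about 33% in these data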;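 further: 0% = Zta with DMSO and 100% = wells lacking Zta protein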); settings: at 11.1 µM, hits give high values
Sequence of Lytic switch protein BZLF1 (Epstein-Barr virus (strain B95-8)) (P03206 whole entry, looked up): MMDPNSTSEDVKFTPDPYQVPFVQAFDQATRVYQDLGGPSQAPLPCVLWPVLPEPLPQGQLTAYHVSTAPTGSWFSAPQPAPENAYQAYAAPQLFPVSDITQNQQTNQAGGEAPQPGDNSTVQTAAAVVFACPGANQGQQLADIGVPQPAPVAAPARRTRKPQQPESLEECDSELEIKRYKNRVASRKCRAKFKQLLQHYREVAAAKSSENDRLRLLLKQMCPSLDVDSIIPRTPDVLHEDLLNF

[24] = system: Epstein-Barr virus nuclear antigen 1 (EBNA-1), Human herpesvirus 4; experiment: EBNA-1 DNA-binding inhibition, counter-screen for ZTA inhibitor project, biochemical, fluorescence polarization (AID 2362; call rule not given here); settings: at 14.8 µM, hits give high values

SMILES: COCCNC(=O)Nc1ccc2nc(-c3ccco3)c(-c3ccco3)nc2c1
- activation (reported as inhibition) [1]: -0.99%
- inhibition [2]: 1.02%
- inhibition [3]: -6.1%

SMILES: O=C(CCn1c(SCC(=O)c2ccccc2)nc2ccccc2c1=O)NCc1ccc(F)cc1
- inhibition [2]: -0.06%

SMILES: O=C(N/N=C/c1sc(N2CCCCC2)nc1-c1cccs1)c1cccnc1
- inhibition [4]: 12.7%

SMILES: Cc1cccc2cc3c(N)c(C(=O)N4CCCc5ccccc54)sc3nc12
- inhibition [5]: 15.4%
- inhibition [6]: 12.7%
- inhibition [7]: 33.7% (active)

SMILES: Cc1ccc(-c2cn3cc(C)ccc3n2)cc1
- inhibition [8]: 45.9% (active)
- inhibition [9]: 69.2% (active)
- inhibition [10]: 20.1% (active)
- inhibition [11]: 43.9% (active)

SMILES: Nc1ccc2nn(-c3ccc(Cl)cc3)nc2c1
- activation [12]: 1.78%
- activation [13]: 9.23% (active)

SMILES: Oc1ccc2ccccc2c1N=Nc1nccs1
- inhibition [14]: -28.4%
- inhibition [15]: -52.8%
- inhibition [16]: 24.3%
- inhibition [17]: 52.2% (active)
- inhibition [18]: 45.8% (active)
- inhibition [19]: 46.5% (active)
- inhibition [20]: 29.6%
- inhibition [21]: 55.1% (active)
- inhibition [22]: 64.9% (active)

SMILES: CCCn1c(C2CCCN2c2nc(-c3ccc(C)cc3)cs2)nc2cc(Cl)c(N3CCCCC3)cc21 (stereo unspecified)
- inhibition [14]: 4.86%
- inhibition [15]: 15.1%

SMILES: O=C(O)c1ccccc1N=N/C(=N/Nc1cc(S(=O)(=O)O)ccc1O)c1ccccc1
- inhibition [14]: 29.1%
- inhibition [15]: 69.6% (active)

SMILES: O=c1[nH]c2ccccc2n2c(-c3ccccc3)nnc12
- inhibition [14]: 36.7% (active)
- inhibition [15]: 34.5%
- inhibition [16]: 23.1%

SMILES: N/C(=N\OC(=O)CCc1ccccc1)c1ccc(Cl)cc1
- inhibition [14]: 1.43%
- inhibition [15]: -0.05%

SMILES: O=S(=O)([N-]c1nc2ccccc2nc1-[n+]1ccc(Cc2ccccc2)cc1)c1ccc(Br)s1
- inhibition [14]: 33.4% (active)
- inhibition [15]: 33.7%

SMILES: Cc1ccc(NC(=O)c2cc(-c3ccc(C)o3)nc3ccccc23)nc1
- inhibition [14]: 12.4%
- inhibition [15]: 41.7% (active)

SMILES: Cn1c2ccccc2c(=O)c2c(=O)n(Cc3ccco3)c(COc3ccccc3)nc21
- inhibition [14]: 38.4% (active)
- inhibition [15]: 60.8% (active)

SMILES: COC(=O)c1sc(NC(=S)NC(=O)c2ccc(C)cc2)nc1C
- inhibition [14]: 12.1%
- inhibition [15]: 19.3%

SMILES: O=C(COC(=O)Cn1cnc2ccccc21)Nc1cccc2c1C(=O)c1ccccc1C2=O
- inhibition [14]: 88.4% (active)
- inhibition [15]: 73.3% (active)

SMILES: Cc1ccc(C(=O)NC(=S)Nc2ccc(N3CCOCC3)cc2)cc1
- inhibition [14]: 8.63%
- inhibition [15]: 8.72%

SMILES: COC/C=C/C1=CC2=CC(=O)C(C)(OC(=O)CCC(=O)OC)C(=O)C2=CO1 (stereo unspecified)
- inhibition [14]: 43.5% (active)
- inhibition [15]: 59.1% (active)

SMILES: COC(=O)[C@H]1[C@H]2C[C@H]3c4[nH]c5ccccc5c4CCN3C[C@@H]2CC[C@@H]1O
- inhibition [14]: 88.6% (active)
- inhibition [15]: 112% (active)
- inhibition [23]: 22.7%
- inhibition [24]: -1.66%

SMILES: C1=C(N2CCOCC2)/C(=C/c2nc3ccccc3[nH]2)CC1
- inhibition [14]: 55.3% (active)
- inhibition [15]: 63% (active)

SMILES: O=C1c2ccccc2C(=O)c2c1cccc2N1CCN(CCO)CC1
- inhibition [14]: 43.9% (active)
- inhibition [15]: 58.3% (active)

SMILES: C=CCNc1nnc(SCC(=O)N2CCCCC2)c2ccccc12
- inhibition [14]: 55.6% (active)
- inhibition [15]: 67.8% (active)
